Source: PubChem BioAssay (EPA / NIEHS)
Where “and” joins values, the source holds several entries; their conditions need not be identical. Identical values can stand only once. Inconclusive results are not listed. Some structures have more than one record in an assay (separate samples or runs), and their calls can disagree. Calls of active or inactive are those of the source. How the source made its calls, unless noted: active means hit-call score of the fitted dose curve at least 0.9, where 1 is the maximum; inconclusive means response in the unintended direction; inactive means score below 0.9.

What was measured:
[1] = biological target: Estrogen receptor beta (Homo sapiens) (UniProt Q92731); assay: OT_ER_ERbERb_1440: Odyssey Thera (OT) 24-hour HEK293T Protein-Complementation Assay for Estrogen Receptor-beta/-beta Homodimer (AID 2283380);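 further: scored as signal increase over DMSO baseline for both agonists and antagonists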
Method in brief: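 HEK293T cells stably expressing ER beta LBD (aa 310-547) homodimer fragment-complementation reporter, dosed 24 h. Cells formaldehyde-fixed, Draq5-stained; gain in nuclear (agonist) or nuclear plus cytoplasmic (antagonist) fluorescence versus DMSO read by laser scanning cytometry.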

[2] = biological target: Estrogen receptor (Homo sapiens) (UniProt P03372); assay: OT_ERa_GFPERaERE_0480: Odyssey Thera (OT) 8-hour HeLa Transcription Induction Assay for Estrogen Receptor (AID 2283381; active means hit-call score of the fitted dose curve at least 0.9, where 1 is the maximum; inactive means score below 0.9)
Method in brief: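 An 8 h HeLa transcription-induction format with a GFP reporter under ERE control, read by fluorescence microscopy; single endpoint fitted positively with DMSO as baseline.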

[3] = biological target: Estrogen receptor (Homo sapiens) (UniProt P03372); assay: OT_ERa_GFPERaERE_0120: Odyssey Thera (OT) 2-hour HeLa Transcription Induction Assay for Estrogen Receptor (AID 2283382)
Method in brief: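 Two-hour compound treatment of HeLa cells preceded microscopy imaging of an inducible fluorescent reporter. Image-based quantification gave one endpoint, analysed for signal increase relative to DMSO controls.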

[4] = biological target: Bile acid receptor (Homo sapiens) (UniProt Q96RI1); assay: OT_FXR_FXRSRC1_0480: Odyssey Thera (OT) 8-hour HEK293T Protein-Complementation Assay for Farnesoid X receptor/SRC-1 Co-activator (AID 2283383)
Method in brief: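 Readings were taken 8 h after dosing HEK293T cells in a split-reporter complementation format pairing FXR with SRC-1. Increased fluorescence relative to DMSO-treated wells defined activity.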

[5] = biological target: Peroxisome proliferator-activated receptor gamma (Homo sapiens) (UniProt P37231); assay: OT_PPARg_PPARgSRC1_0480: Odyssey Thera (OT) 8-hour Protein-Complementation Assay for Peroxisome Proliferator-activated Receptor Gamma / SRC-1 Co-activator (AID 2283387);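 further: nuclear to cytoplasmic split Venus YFP fluorescence ratio reporting PPARg SRC-1 interaction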
Method in brief: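 Split-YFP (IFP1/IFP2) PPARg/SRC-1 reporter, HEK293T, 37 °C, 5% CO2; 8 h compound; formaldehyde fix + Draq5; high-content imaging, N/C ratio, ≥350 cells/image, positive direction vs DMSO.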

[6] = biological target: Peroxisome proliferator-activated receptor gamma (Homo sapiens) (UniProt P37231); assay: OT_PPARg_PPARgSRC1_1440: Odyssey Thera (OT) 24-hour Protein-Complementation Assay for Peroxisome Proliferator-activated Receptor Gamma/ SRC-1 Co-activator (AID 2283388);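 further: nuclear to cytoplasmic ratio of reconstituted Venus YFP fluorescence in fixed imaged cells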
Method in brief: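 Protein-fragment complementation between PPARg and coactivator SRC-1 was measured by fluorescence imaging in transiently transfected HEK293T cells after 24 h treatment. Signal was quantified as N/C ratio in the 488 nm channel, with DMSO as negative control.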

[7] = biological target: Retinoic acid receptor RXR-alpha (Homo sapiens) (UniProt P19793); assay: OT_NURR1_NURR1RXRa_0480: Odyssey Thera (OT) 8-hour HEK293T Protein Complementation Assay for Nurr1/retinoid X receptor (RXR) (AID 2283385)
Method in brief: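 Gain in fluorescent complementation signal over DMSO, measured 8 hours after chemical dosing of human kidney HEK293T cells, indicated enhanced Nurr1–RXRα association.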

[8] = biological target: Retinoic acid receptor RXR-alpha (Homo sapiens) (UniProt P19793); assay: OT_NURR1_NURR1RXRa_1440: Odyssey Thera (OT) 24-hour HEK293T Protein Complementation Assay for Nurr1/retinoid X receptor (RXR) (AID 2283386)
Method in brief: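 Cell-based binding reporter: HEK293T cells, 24 h exposure, fluorescence-detected fragment complementation, DMSO as baseline.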

[9] = CEETOX_H295R_11DCORT: CeeTox H295R High-throughput Steroidogenesis Assay for 11-Deoxycortisol (11DCORT) (AID 2283432; active means hit-call score of the fitted dose curve at least 0.9, where 1 is the maximum; inactive means score below 0.9;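 on AC50: human adrenal H295R cells prestimulated with 10 µM forskolin for 48 h; 11-deoxycortisol secreted into the medium measured by LC-MS/MS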); conditions: actives raise or lower the signal
Method in brief: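 Steroidogenesis in human H295R cells: 48 h chemical exposure after forskolin priming, 11-deoxycortisol measured by LC-MS/MS.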

Measured: AC50

Chain of Retinoic acid receptor RXR-alpha (Homo sapiens) (P19793 whole entry, looked up, the tested form may be a part): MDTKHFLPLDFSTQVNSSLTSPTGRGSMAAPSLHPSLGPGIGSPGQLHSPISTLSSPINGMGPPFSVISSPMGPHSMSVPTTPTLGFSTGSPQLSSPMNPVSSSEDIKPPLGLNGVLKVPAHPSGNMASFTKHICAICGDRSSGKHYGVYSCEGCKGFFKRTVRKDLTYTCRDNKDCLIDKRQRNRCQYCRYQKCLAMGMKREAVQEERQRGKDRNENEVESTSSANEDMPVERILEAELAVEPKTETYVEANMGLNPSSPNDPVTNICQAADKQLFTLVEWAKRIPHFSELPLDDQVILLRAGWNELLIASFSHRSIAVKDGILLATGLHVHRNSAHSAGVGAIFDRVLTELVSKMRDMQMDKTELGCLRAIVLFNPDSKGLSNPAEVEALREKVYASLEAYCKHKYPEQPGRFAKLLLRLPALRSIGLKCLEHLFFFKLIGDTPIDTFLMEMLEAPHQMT
Chain of Estrogen receptor beta (Homo sapiens) (Q92731 whole entry, looked up, the tested form may be a part): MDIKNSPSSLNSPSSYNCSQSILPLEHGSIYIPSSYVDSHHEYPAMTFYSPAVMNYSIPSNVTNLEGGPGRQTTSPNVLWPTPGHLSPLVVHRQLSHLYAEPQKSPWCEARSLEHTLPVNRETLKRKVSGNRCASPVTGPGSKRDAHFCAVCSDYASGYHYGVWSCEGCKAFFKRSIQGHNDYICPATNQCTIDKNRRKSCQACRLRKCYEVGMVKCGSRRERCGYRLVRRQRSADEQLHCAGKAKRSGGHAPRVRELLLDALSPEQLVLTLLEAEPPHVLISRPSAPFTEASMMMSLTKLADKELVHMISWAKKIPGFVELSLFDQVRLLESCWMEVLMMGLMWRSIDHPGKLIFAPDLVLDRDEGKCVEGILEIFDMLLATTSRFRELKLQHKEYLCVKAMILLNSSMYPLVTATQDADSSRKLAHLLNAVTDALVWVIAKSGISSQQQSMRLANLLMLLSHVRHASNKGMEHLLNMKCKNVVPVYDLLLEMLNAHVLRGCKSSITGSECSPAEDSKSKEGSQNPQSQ
Chain of Bile acid receptor (Homo sapiens) (Q96RI1 whole entry, looked up): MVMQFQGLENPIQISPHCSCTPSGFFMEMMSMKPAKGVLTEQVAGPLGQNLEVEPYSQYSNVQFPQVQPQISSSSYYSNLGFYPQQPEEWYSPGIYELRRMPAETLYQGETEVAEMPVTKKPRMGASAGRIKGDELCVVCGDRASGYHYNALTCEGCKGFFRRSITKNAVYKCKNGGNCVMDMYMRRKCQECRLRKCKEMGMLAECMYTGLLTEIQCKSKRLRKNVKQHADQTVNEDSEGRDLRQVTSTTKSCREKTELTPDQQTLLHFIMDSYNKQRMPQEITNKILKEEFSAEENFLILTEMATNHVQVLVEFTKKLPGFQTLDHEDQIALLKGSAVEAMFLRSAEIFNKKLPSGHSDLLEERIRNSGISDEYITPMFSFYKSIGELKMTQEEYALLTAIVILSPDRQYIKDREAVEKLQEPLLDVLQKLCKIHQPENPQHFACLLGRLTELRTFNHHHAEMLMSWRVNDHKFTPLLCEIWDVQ
Chain of Peroxisome proliferator-activated receptor gamma (Homo sapiens) (P37231 whole entry, looked up, the tested form may be a part): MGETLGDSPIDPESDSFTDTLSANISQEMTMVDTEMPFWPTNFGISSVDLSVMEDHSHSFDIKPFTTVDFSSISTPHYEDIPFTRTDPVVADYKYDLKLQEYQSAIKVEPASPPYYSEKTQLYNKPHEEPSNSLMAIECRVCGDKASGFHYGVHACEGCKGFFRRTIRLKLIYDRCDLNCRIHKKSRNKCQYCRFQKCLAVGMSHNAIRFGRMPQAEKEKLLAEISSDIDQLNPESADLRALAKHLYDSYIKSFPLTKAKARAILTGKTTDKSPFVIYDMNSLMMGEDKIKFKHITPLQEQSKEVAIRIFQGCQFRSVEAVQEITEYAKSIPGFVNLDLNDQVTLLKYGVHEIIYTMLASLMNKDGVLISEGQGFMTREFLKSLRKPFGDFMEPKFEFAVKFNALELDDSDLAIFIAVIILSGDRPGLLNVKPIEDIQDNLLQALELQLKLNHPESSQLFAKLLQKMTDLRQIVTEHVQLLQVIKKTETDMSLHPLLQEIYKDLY
Chain of Estrogen receptor (Homo sapiens) (P03372 whole entry, looked up): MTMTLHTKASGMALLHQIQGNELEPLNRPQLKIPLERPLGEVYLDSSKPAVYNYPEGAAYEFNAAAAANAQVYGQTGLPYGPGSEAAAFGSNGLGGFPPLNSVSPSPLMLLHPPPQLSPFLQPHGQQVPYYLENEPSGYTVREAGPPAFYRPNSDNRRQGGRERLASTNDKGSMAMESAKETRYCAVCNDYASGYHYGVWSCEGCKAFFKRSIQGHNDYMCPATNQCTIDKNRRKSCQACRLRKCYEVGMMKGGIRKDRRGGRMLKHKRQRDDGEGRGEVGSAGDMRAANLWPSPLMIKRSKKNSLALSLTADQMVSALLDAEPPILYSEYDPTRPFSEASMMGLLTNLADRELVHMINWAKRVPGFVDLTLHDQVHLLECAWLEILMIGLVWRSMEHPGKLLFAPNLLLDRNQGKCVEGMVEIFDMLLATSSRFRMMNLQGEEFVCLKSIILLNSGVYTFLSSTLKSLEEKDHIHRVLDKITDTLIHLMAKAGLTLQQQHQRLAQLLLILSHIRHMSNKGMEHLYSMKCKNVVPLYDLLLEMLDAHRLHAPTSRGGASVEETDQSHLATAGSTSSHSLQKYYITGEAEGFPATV

CNC(=O)Oc1cccc(N=CN(C)C)c1
not listed: [7] | [8] | [9]
inactive: all other assays above

COP(=S)(OC)Oc1ccc([N+](=O)[O-])cc1
active: [4] 36.8 µM
not listed: [9]
inactive: all other assays above

CCN(CC)C(=O)SCc1ccc(Cl)cc1
active: [4] 40 µM | [9] 24.6 µM
not listed: [1] | [8]
inactive: all other assays above

CNC(=O)/C=C(\C)OP(=O)(OC)OC
not listed: [4]
inactive: all other assays above

COP(=S)(OC)Oc1ccc(SC)c(C)c1
active: [9] 41.5 µM
not listed: [4]
inactive: all other assays above

CCC(C)(NC(=O)c1cc(Cl)c(C)c(Cl)c1)C(=O)CCl (configuration not stated)
inactive: [1] | [7] | [5] | [6]
active: [2] 13.6 µM | [3] 45 µM

O=S1OCC2C(CO1)C1(Cl)C(Cl)=C(Cl)C2(Cl)C1(Cl)Cl (configuration not stated)
active: [4] 39.2 µM
inactive: [2] | [3] | [5] | [6]

O=C1c2ccccc2C(=O)N1SC(Cl)(Cl)Cl
inactive: [1] | [2] | [3] | [5] | [6]

Oc1cc(Cl)ccc1Oc1ccc(Cl)cc1Cl
inactive: [1] | [5] | [6] | [9]
active: [4] 11.9 µM | [7] 11.9 µM and 11.6 µM

N#CN
not listed: [4] | [8] | [9]
inactive: all other assays above

Clc1ccccc1-c1nnc(-c2ccccc2Cl)nn1
not listed: [4] | [9]
inactive: all other assays above

CC(C)(C)C(O)/C(=C\c1ccc(Cl)cc1Cl)n1cncn1 (configuration not stated)
active: [2] 86.7 µM | [3] 93.6 µM
inactive: [1] | [5] | [6] | [9]

O=S(=O)(O)C(F)(F)C(F)(F)C(F)(F)C(F)(F)C(F)(F)C(F)(F)C(F)(F)C(F)(F)F
inactive: [7] | [8] | [5] | [6]

N#Cc1c(Cl)c(Cl)c(Cl)c(C#N)c1Cl
active: [1] 0.338 µM | [7] 0.0765 µM
not listed: [4] | [8]
inactive: all other assays above

CNC(=O)Oc1ccccc1OC(C)C
not listed: [4]
inactive: all other assays above

O=C(NC(=O)c1c(F)cccc1F)Nc1ccc(OC(F)(F)C(F)OC(F)(F)F)c(Cl)c1 (configuration not stated)
not listed: [4]
inactive: all other assays above

CCCN(CCOc1c(Cl)cc(Cl)cc1Cl)C(=O)n1ccnc1
active: [4] 11.7 µM | [7] 11.9 µM | [9] 0.374 µM
inactive: [1] | [8] | [5] | [6]

ClC1C(Cl)C(Cl)C(Cl)C(Cl)C1Cl (configuration not stated)
not listed: [2] | [3] | [9]
inactive: all other assays above

CC[C@H](C)[C@H]1O[C@]2(C=C[C@@H]1C)C[C@@H]1C[C@@H](C/C=C(\C)[C@@H](O[C@H]3C[C@H](OC)[C@@H](O[C@H]4C[C@H](OC)[C@@H](O)[C@H](C)O4)[C@H](C)O3)[C@@H](C)/C=C/C=C3\CO[C@@H]4[C@H](O)C(C)=C[C@@H](C(=O)O1)[C@]34O)O2 (tested in a mixture with another compound)
active: [7] 7.4 µM | [8] 9.87 µM
inactive: [2] | [3] | [7] | [8] | [5] | [6] | [9]

CC1(C)C(C=C(Cl)Cl)C1C(=O)OC(C#N)c1ccc(F)c(Oc2ccccc2)c1 (configuration not stated)
not listed: [4] | [8]
inactive: all other assays above

O=C(O)C(F)(F)C(F)(F)C(F)(F)C(F)(F)C(F)(F)C(F)(F)C(F)(F)F
inactive: [1] | [7] | [8]

O=[N+]([O-])c1c(Cl)c(Cl)c(Cl)c(Cl)c1Cl
not listed: [4] | [8]
inactive: all other assays above

O=C(Nc1ccccc1)Nc1cnns1
inactive: [1] | [2] | [3] | [5] | [6]

O=C(O)COc1ccc(Cl)cc1Cl
inactive: [7] | [8] | [9]

CC(C)(C)C(O)C(Oc1ccc(Cl)cc1)n1cncn1 (configuration not stated)
active: [1] 55.6 µM
inactive: [7] | [8] | [5] | [6]
